The nature of assay [1]: ATG_NFI_CIS: Attagene CIS-FACTORIAL HepG2 Assay for human Nuclear Factor I (NFI) (AID 2282989). To be noted: HepG2 cis-regulatory reporter, NFI response element transcription; actives raise or lower the signal. The method, boiled down:
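Endogenous TF activity in HepG2 cells transiently transfected with cis-element-driven multiplexed reporter units, read 24 h after dosing. Reporter mRNA quantified by RT-PCR, 6-FAM labelling, HpaI digestion and capillary electrophoresis; bidirectional fit versus DMSO.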

Assay [2] concerns the target Myc proto-oncogene protein (Homo sapiens) (UniProt P01106). The experiment in a line: ATG_Myc_CIS: Attagene CIS-FACTORIAL HepG2 Assay for human Myelocytomatosis (Myc) Proto-Oncogene Transcription Factor (AID 2282990). To be noted: HepG2, Attagene cis-reporter transcription factor activity; actives raise or lower the signal. Summed up: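 Read-out: fluorescent reporter mRNA fragments resolved by capillary electrophoresis after RT-PCR. Human HepG2 liver cells carried transfected cis-element reporter units and were dosed for 24 h. Gain or loss of signal fitted relative to DMSO baseline.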

Assay [3] in a line: ATG_NF_kB_CIS: Attagene CIS-FACTORIAL HepG2 Assay for human Nuclear Factor Kappa B (NF-kB) (AID 2282991). To be noted: HepG2 Attagene cis-factorial NF-kB reporter mRNA; actives raise or lower the signal. Summed up:
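After 24 h compound incubation, transfected HepG2 cells yield total RNA; reporter cDNA is PCR-amplified, end-labelled with 6-FAM, HpaI-digested and analysed on a genetic analyser. Endogenous factor activity, DMSO-referenced bidirectional fit.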

Assay [4] is described as follows: ATG_NRF2_ARE_CIS: Attagene CIS-FACTORIAL HepG2 Assay for human Nuclear Factor Erythroid 2 Related Factor 2 (NFR2) response to Antioxidant Response Elements (ARE) (AID 2282992).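 On AC50: reporter mRNA level measured by RT-PCR and capillary electrophoresis fluorescence.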 The settings on record: HepG2 Attagene ARE/NRF2 reporter, transcription factor activity; actives raise or lower the signal. Summed up: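 Fluorescence intensity of reporter-specific cDNA fragments, separated by capillary electrophoresis, reflects mRNA induction in transfected HepG2 cells at 24 h. Activity is fitted bidirectionally, DMSO serving as baseline.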

Assay [5] can be described thus: BSK_3C_uPAR: BioMAP Diversity Plus: 3C Assay for Urokinase-type plasminogen activator receptor (uPAR) Biomarker Activity (AID 2282998). To be noted: BioMAP 3C HUVEC, uPAR biomarker ELISA; actives raise or lower the signal. The method, boiled down: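 Primary human umbilical vein endothelial cells, 3C system; surface uPAR measured by ELISA 24 h after dosing. Cytotoxicity via SRB total protein in parallel cultures; bidirectional fit against DMSO.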
(An ELISA detects its analyte on a solid surface through an enzyme-linked reagent.)

Assay [6] can be described thus: BSK_3C_VCAM1: BioMAP Diversity Plus: 3C Assay for Vascular cell adhesion molecule 1 (VCAM1) Biomarker Activity (AID 2282999). To be noted: BioMAP 3C HUVEC, VCAM1 ELISA, cytokine-stimulated; actives raise or lower the signal. Summed up: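 HUVEC primary cells, 24 h compound exposure; VCAM-1 by ELISA; gain/loss of signal fitted bidirectionally vs DMSO baseline.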
For assay [7], the target named is human Peroxisome Proliferator-activated Receptor alpha (PPARa), PPARA (gene 5465) (UniProt Q07869). Nature of the assay: ATG_PPARa_TRANS: Attagene TRANS-FACTORIAL HepG2 Assay for human Peroxisome Proliferator-activated Receptor alpha (PPARa) (AID 2283001; active means hit-call score of the fitted dose curve at least 0.9, where 1 is the maximum). Summed up: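 HepG2, transient MRTU transfection, 24 h treatment. RT-PCR → FAM labelling → capillary electrophoresis. Fit vs DMSO, positive direction.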

Assay [8] concerns the target human Retinoic Acid Receptor beta (RARb), RARB (gene 5915) (UniProt P10826). Nature of the assay: ATG_RARb_TRANS: Attagene TRANS-FACTORIAL HepG2 Assay for human Retinoic Acid Receptor beta (AID 2283004; active means hit-call score of the fitted dose curve at least 0.9, where 1 is the maximum). Summed up:
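HepG2 cells transiently transfected with multiplexed GAL4-UAS reporter units expressing chimeric NR–Gal4 fusions; 24 h compound exposure. Reporter mRNA quantified by RT-PCR, 6-FAM labelling, HpaI digestion and capillary electrophoresis; gain-of-signal fitted against DMSO baseline.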

Assay [9] addresses Peroxisome proliferator-activated receptor gamma (Homo sapiens) (UniProt P37231). Nature of the assay: ATG_PPARg_TRANS: Attagene TRANS-FACTORIAL HepG2 Assay for human Peroxisome Proliferator-activated Receptor-gamma (PPARg) (AID 2283007; active means hit-call score of the fitted dose curve at least 0.9, where 1 is the maximum). The method, boiled down: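 Liver-derived HepG2 cells expressing an exogenous NR-Gal4 chimera alongside GAL4-UAS reporter genes; 24 h exposure. Fluorescence of reporter RT-PCR products, separated by capillary electrophoresis, gives mRNA induction relative to DMSO.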

Assay [10] addresses Nuclear receptor subfamily 1 group I member 2 (Homo sapiens) (UniProt O75469). Nature of the assay: ATG_PXR_TRANS: Attagene TRANS-FACTORIAL HepG2 Assay for human Pregnane X Receptor (PXR) (AID 2283008; active means hit-call score of the fitted dose curve at least 0.9, where 1 is the maximum). The method, boiled down:
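Transient HepG2 transfectants carrying multiplexed reporter transcription units; PXR activity read through a Gal4 chimera. 24 h exposure. RT-PCR/CE fluorescence; upward curve fit referenced to DMSO.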

Assay [11] concerns the target human Retinoic Acid Receptor gamma (RARg), RARG (gene 5916) (UniProt P13631). Nature of the assay: ATG_RARg_TRANS: Attagene TRANS-FACTORIAL HepG2 Assay for human Retinoic Acid Receptor gamma (RARg) (AID 2283009; active means hit-call score of the fitted dose curve at least 0.9, where 1 is the maximum). Summed up: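 TRANS format measured activity of exogenous NR-GAL4 fusion (RARg) in transfected HepG2 liver cells after 24 h dosing. Induced reporter RNA was detected by RT-PCR/capillary electrophoresis fluorescence, analysed in the positive direction against DMSO.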

The nature of assay [12]: ATG_Oct_MLP_CIS: Attagene CIS-FACTORIAL HepG2 Assay for human Octamer-Binding Transcription Factor (Oct) (AID 2282993). The settings on record: HepG2 Attagene cis-factorial Oct reporter, mRNA; actives raise or lower the signal. Summed up:
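HepG2 cells transiently transfected with cis-element-driven reporter transcription units (endogenous TF activity); 24 h compound exposure. Reporter mRNA quantified by RT-PCR, 6-FAM labelling, HpaI digestion and capillary electrophoresis; bidirectional fit versus DMSO baseline.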

For assay [13], the target named is Cellular tumor antigen p53 (Homo sapiens) (UniProt P04637). The experiment in a line: ATG_p53_CIS: Attagene CIS-FACTORIAL HepG2 Assay for human p53 Transcription Factor (AID 2282994). To be noted: HepG2 p53 cis-element reporter, Attagene mRNA; actives raise or lower the signal. Summed up:
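Transiently transfected HepG2 (multiple cis reporter transcription units); exposure 24 h; reporter RNA via RT-PCR, 6-FAM extension, 2 h HpaI digest at 37 C, CE detection; DMSO baseline.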

Assay [14] addresses human Peroxisome Proliferator-activated Receptor delta (PPARd), PPARD (gene 5467) (UniProt Q03181). The experiment in a line: ATG_PPARd_TRANS: Attagene TRANS-FACTORIAL HepG2 Assay for human Peroxisome Proliferator-activated Receptor delta (PPARd) (AID 2283002; active means hit-call score of the fitted dose curve at least 0.9, where 1 is the maximum). The method, boiled down: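 Read-out: reporter mRNA induction, quantified by fluorescent RT-PCR products resolved by capillary electrophoresis. Human HepG2 liver cells carried transiently transfected Gal4-UAS reporter constructs with chimeric NR-Gal4 fusions. Cells were dosed for 24 h; DMSO served as baseline.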

Read-out in assay [15]: Intercellular Adhesion Molecule 1 (ICAM1), ICAM1 (gene 3383)
Nature of the assay: BSK_3C_ICAM1: BioMAP Diversity Plus: 3C Assay for Intercellular Adhesion Molecule 1 (ICAM1) Biomarker Activity (AID 2283003). The settings on record: primary human endothelial cells (HUVEC); actives raise or lower the signal. Summed up:
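Chemicals are dosed onto primary human umbilical vein endothelium (3C system). After 24 h, ICAM-1 is measured by ELISA, and responses are fitted bidirectionally relative to DMSO.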

Assay [16] can be described thus: BSK_3C_Proliferation: Cell Proliferation Assessment in the BioMAP Diversity Plus: 3C Assay (AID 2283006).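 On AC50: potency may reflect either rise or fall in cell number versus DMSO.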 To be noted: primary human endothelial cells (HUVEC). Summed up: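 Cells (human umbilical vein endothelial, sub-confluent) receive test chemical; after 48 h they are fixed in 10% trichloroacetic acid, stained with 0.1% SRB and read at 560 nm. Activity is referenced to DMSO, fitting increases and decreases.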

The nature of assay [17]: BSK_3C_TissueFactor: BioMAP Diversity Plus: 3C Assay for Tissue Factor Biomarker Activity (AID 2282997). The settings on record: BioMAP 3C HUVEC, tissue factor biomarker readout; actives raise or lower the signal. The method, boiled down: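 Readout: Tissue Factor ELISA. Cells: human primary umbilical vein endothelium. Time: 24 h after dosing. Analysis: bidirectional fit, DMSO baseline.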

Assay [18] in a line: BSK_4H_Eotaxin3: BioMAP Diversity Plus: 4H Assay for Eotaxin 3 Biomarker Activity (AID 2283000).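 Further: CCL26 protein level quantified by ELISA in parallel with SRB cytotoxicity check.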 To be noted: primary human endothelial cells (HUVEC); actives raise or lower the signal. Summed up: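 HUVEC, 24 h post-dose, ELISA for Eotaxin-3/CCL26. Gain or loss of signal fitted bidirectionally vs DMSO baseline.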
Assay [19] concerns the target Retinoic acid receptor alpha (Homo sapiens) (UniProt P10276). The experiment in a line: ATG_RARa_TRANS: Attagene TRANS-FACTORIAL HepG2 Assay for human Retinoic Acid Receptor alpha (RARa) (AID 2283005; active means hit-call score of the fitted dose curve at least 0.9, where 1 is the maximum). Summed up:
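HepG2 transiently transfected with multiplex GAL4-UAS reporter units including a human RARa–GAL4 chimera; 24 h compound exposure. Reporter mRNA quantified by RT-PCR, 6-FAM labeling and capillary electrophoresis; gain of signal versus DMSO.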

SMILES strings stand for the structures. Several values for one entry are separate records, joined by “and”; a condition that tells them apart may be missing. Equal values may be shown once. Records with an inconclusive call do not appear. More than one record can exist for a structure, and the calls need not agree. Activity calls are given as the source filed them. How the source made its calls, unless noted: active means hit-call score of the fitted dose curve at least 0.9, where 1 is the maximum; inactive means score below 0.9.

As a reminder, the AC50 is the midpoint of the concentration-response curve, whichever way the signal moves.

Chain of human Peroxisome Proliferator-activated Receptor delta (PPARd), PPARD (gene 5467) (Q03181 whole entry, looked up, the tested form may be a part): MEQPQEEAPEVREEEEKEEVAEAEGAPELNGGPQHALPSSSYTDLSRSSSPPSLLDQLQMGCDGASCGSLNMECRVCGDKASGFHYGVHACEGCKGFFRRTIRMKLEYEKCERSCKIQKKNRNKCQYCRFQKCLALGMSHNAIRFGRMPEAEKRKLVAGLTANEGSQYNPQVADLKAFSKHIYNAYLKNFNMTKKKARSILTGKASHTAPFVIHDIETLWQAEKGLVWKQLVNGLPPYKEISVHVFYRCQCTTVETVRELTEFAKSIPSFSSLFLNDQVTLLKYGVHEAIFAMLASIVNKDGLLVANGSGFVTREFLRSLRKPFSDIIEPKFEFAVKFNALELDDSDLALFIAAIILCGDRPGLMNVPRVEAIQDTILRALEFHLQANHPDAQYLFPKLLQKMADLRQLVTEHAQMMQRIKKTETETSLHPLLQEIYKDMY
Chain of Nuclear receptor subfamily 1 group I member 2 (Homo sapiens) (O75469 whole entry, looked up, the tested form may be a part): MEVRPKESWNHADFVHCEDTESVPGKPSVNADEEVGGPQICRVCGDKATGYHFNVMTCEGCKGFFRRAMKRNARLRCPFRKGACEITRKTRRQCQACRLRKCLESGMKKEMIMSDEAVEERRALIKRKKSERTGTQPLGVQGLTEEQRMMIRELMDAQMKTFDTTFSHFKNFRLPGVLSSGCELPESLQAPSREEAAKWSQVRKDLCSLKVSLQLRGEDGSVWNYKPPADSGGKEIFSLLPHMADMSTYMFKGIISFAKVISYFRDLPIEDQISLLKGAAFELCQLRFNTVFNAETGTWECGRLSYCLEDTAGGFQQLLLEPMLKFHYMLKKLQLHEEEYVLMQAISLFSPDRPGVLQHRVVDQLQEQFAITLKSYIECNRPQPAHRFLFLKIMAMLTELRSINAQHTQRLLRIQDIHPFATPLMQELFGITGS
Chain of Cellular tumor antigen p53 (Homo sapiens) (P04637 whole entry, looked up): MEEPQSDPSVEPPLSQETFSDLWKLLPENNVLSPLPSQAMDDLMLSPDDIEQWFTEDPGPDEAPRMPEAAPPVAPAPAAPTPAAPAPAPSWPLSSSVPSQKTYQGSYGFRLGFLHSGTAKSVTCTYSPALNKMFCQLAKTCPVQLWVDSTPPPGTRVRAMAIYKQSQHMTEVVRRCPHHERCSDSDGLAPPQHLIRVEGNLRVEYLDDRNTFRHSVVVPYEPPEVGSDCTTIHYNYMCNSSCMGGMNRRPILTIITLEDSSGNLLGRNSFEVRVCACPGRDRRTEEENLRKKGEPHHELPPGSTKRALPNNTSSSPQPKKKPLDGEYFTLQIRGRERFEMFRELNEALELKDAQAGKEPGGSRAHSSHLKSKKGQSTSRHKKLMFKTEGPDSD
Chain of Peroxisome proliferator-activated receptor gamma (Homo sapiens) (P37231 whole entry, looked up, the tested form may be a part): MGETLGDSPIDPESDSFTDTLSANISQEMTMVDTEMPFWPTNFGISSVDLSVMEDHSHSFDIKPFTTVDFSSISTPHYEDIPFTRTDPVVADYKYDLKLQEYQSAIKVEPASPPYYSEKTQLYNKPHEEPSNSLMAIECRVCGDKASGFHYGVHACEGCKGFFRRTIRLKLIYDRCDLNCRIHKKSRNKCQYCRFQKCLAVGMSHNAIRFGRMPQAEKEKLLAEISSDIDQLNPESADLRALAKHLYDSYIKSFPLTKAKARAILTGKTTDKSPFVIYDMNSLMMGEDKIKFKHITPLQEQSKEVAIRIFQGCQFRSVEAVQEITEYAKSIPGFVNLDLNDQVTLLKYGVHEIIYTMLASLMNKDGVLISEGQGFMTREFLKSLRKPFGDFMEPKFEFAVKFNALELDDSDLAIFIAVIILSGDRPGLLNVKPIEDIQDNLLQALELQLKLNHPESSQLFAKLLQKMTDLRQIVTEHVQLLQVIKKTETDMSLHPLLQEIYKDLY
Chain of human Retinoic Acid Receptor gamma (RARg), RARG (gene 5916) (P13631 whole entry, looked up, the tested form may be a part): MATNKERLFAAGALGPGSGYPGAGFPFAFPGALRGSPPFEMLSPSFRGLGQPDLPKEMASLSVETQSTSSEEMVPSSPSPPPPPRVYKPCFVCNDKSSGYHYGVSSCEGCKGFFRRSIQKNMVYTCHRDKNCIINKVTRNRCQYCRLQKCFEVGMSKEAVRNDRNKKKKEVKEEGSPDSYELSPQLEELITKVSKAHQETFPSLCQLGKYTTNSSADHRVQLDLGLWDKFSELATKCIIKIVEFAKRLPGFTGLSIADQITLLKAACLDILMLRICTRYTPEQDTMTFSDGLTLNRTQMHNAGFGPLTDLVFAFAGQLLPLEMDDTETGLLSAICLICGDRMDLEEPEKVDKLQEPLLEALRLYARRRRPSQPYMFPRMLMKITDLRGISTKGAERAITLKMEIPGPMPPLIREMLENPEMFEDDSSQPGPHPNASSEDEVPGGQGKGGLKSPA
Chain of Myc proto-oncogene protein (Homo sapiens) (P01106 whole entry, looked up, the tested form may be a part): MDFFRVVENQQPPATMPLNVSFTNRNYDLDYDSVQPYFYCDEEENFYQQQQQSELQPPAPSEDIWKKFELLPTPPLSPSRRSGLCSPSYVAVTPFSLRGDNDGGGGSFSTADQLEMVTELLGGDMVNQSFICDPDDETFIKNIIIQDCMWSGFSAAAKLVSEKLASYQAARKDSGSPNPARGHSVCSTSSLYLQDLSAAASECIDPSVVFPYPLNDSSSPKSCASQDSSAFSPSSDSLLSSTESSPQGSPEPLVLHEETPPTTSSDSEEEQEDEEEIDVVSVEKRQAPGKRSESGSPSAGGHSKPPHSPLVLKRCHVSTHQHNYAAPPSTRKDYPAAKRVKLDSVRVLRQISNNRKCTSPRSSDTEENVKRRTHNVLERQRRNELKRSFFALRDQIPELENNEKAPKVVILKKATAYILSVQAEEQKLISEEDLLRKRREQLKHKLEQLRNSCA
Chain of human Peroxisome Proliferator-activated Receptor alpha (PPARa), PPARA (gene 5465) (Q07869 whole entry, looked up): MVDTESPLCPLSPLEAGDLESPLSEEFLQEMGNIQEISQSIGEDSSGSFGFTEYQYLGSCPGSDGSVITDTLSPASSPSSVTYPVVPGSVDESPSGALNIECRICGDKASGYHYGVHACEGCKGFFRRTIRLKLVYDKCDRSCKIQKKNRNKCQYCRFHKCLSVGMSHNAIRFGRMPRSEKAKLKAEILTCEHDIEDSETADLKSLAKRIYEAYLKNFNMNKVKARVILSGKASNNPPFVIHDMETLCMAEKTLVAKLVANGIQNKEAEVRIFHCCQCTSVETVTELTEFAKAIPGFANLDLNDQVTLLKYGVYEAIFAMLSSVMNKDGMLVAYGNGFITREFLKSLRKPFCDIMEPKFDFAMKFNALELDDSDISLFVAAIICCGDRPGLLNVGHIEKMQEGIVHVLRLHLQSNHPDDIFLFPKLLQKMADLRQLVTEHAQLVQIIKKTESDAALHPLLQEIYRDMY
Chain of human Retinoic Acid Receptor beta (RARb), RARB (gene 5915) (P10826 whole entry, looked up, the tested form may be a part): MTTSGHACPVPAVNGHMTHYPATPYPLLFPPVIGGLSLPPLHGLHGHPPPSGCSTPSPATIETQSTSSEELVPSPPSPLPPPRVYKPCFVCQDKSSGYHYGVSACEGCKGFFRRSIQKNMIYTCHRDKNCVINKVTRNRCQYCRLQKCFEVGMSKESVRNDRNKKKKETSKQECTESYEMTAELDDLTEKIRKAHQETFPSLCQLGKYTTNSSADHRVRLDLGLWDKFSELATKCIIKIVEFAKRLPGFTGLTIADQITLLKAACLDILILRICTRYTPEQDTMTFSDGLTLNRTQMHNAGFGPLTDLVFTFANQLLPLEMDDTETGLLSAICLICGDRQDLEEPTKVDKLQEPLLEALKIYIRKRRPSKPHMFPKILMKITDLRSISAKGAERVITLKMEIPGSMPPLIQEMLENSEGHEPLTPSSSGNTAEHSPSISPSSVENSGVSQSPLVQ
Chain of Retinoic acid receptor alpha (Homo sapiens) (P10276 whole entry, looked up, the tested form may be a part): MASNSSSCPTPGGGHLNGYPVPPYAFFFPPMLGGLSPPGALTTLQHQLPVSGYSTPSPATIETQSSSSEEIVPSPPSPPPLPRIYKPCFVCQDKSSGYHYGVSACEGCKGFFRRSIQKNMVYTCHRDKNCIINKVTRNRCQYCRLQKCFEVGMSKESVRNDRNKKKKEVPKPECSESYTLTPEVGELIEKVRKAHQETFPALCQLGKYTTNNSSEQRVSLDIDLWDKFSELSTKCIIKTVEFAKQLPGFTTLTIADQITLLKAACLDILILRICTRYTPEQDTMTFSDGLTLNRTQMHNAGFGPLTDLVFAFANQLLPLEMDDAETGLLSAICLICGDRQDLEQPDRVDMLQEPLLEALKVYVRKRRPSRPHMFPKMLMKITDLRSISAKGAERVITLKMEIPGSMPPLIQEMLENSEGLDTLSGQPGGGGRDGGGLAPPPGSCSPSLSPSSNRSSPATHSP

Turning to `C#C[C@]1(O)CC[C@H]2[C@@H]3CCc4cc(OC)ccc4[C@H]3CC[C@@]21C`, the call in [1], in [2], in [3], in assay [5], in assay [6] and in [7] was inactive. In addition, the call in assay [8], in assay [9] and in [11] was inactive. Also, the AC50 in assay [4] is 18 µM (active); in [10] it was 4.66 µM (active).

Take `CN(C)Cc1ccccc1O`: the molecule was called inactive in assay [1], in assay [2], in [4], in [13], in assay [7] and in assay [14]. Moreover, the outcome in [9] and in assay [10] was inactive. Moreover, the AC50 in assay [12] was 179 µM (active).

As to `OCCCC(F)(F)C(F)(F)C(F)(F)C(F)(F)C(F)(F)C(F)(F)C(F)(F)F`, the AC50 in [2] is 79.9 µM (active); in assay [3] it was 73.6 µM (active); in [4], 67.1 µM (active) and 133 µM (active); in assay [12] it was 50 µM (active) and 245 µM (active); in [5], 44.8 µM (active) and 43.5 µM (active); in assay [6], 24.3 µM (active) and 20.5 µM (active). Moreover, the concentration at half-maximal activity (AC50) was 45.1 µM (active) and 52.9 µM (active) in [15]; 10.3 µM (active) and 10.4 µM (active) in assay [16]. Also, the call in [2], in assay [3], in assay [13], in [7], in assay [14] and in [9] was inactive. Also, the molecule was called inactive in assay [10] and in assay [11].

In the case of `CCCCCCOC(=O)c1ccccc1`, the molecule was called inactive in assay [1], in assay [2], in assay [3], in [4], in assay [12] and in [7]. The molecule was called inactive in [14] and in [11].

In the case of `CC(Cc1ccc(O)c(O)c1)C(C)Cc1ccc(O)c(O)c1` (configuration not stated), the molecule was classed as inactive in [2] and in assay [13]. For the same molecule, the AC50 in assay [3] is 55.3 µM (active); in [4], 22.8 µM (active); in assay [12], 20.6 µM (active); in [9], 19.3 µM (active); in [10], 6.87 µM (active).

As to `C=C(C)C(=O)OCCC(F)(F)C(F)(F)C(F)(F)C(F)(F)C(F)(C(F)(F)F)C(F)(F)F`, the molecule was called inactive in assay [2], in [3], in [4], in [12], in assay [17] and in assay [5]. Besides, the outcome in [6], in assay [18], in [14], in assay [19], in assay [9] and in [10] was inactive.

Take `FC1CC(F)(F)C(F)(F)C1(F)F` (configuration not stated): the molecule was called inactive in assay [2], in assay [3], in assay [4], in assay [12], in assay [13] and in assay [5]. In addition, the outcome in assay [6], in assay [18], in [7], in assay [8], in [19] and in assay [16] was inactive. Further, in [9], the result was inactive.

Take `O=C(C=Cc1ccccc1)OCC=Cc1ccccc1`: the call in assay [1], in [2], in assay [12], in assay [13], in assay [7] and in assay [14] was inactive. In addition, the half-maximal activity concentration (AC50) in [4] was 2.64 µM (active); in assay [9] it was 0.641 µM (active); in assay [10], 23.9 µM (active).

Consider `N=C(N)C(F)(F)C(F)(F)C(F)(F)C(F)(F)C(F)(F)C(F)(F)C(F)(F)F`, for which the AC50 in assay [1] is 271 µM (active); in assay [4], 125 µM (active); in [13] it was 88.9 µM (active); in assay [6] it was 24.1 µM (active) and 15 µM (active). Besides, the call in [2], in assay [3], in [12], in assay [5], in [7] and in assay [15] was inactive. The outcome in assay [9] and in assay [10] was inactive.

These data come from PubChem BioAssay (EPA / NIEHS).
